Read-out in experiment [1]: Interleukin-1 alpha (IL1a), IL1A (gene 3552)
The experiment is described as follows: BSK_KF3CT_IL1a: BioMAP Diversity Plus: KF3CT Assay for Interleukin-1 alpha (IL1a) Biomarker Activity (AID 2283070). Particulars: primary human keratinocytes with fibroblasts; actives raise or lower the signal. A digest of the protocol:
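Primary human keratinocyte plus foreskin fibroblast co-culture, dosed and measured at 24 h in 96-well plates. IL-1a level quantified by ELISA; bidirectional fit relative to DMSO.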

Read-out in experiment [2]: TIMP metallopeptidase inhibitor 2 (TIMP2), TIMP2 (gene 7077)
The experiment is described as follows: BSK_KF3CT_TIMP2: BioMAP Diversity Plus: KF3CT Assay for TIMP metallopeptidase inhibitor 2 (TIMP2) Biomarker Activity (AID 2283071). As to conditions: primary human keratinocytes with fibroblasts; actives raise or lower the signal. Summed up: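 Co-culture of human primary keratinocytes and foreskin fibroblasts, measured 24 h after chemical dosing. TIMP-2 quantified by ELISA and fitted in both directions relative to DMSO. Cytotoxicity checked in parallel cultures by SRB total-protein staining.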

Read-out in experiment [3]: C-C motif chemokine 2 (Homo sapiens) (UniProt P13500)
The experiment is described as follows: BSK_KF3CT_MCP1: BioMAP Diversity Plus: KF3CT Assay for Monocyte Chemoattractant Protein 1 (MCP1/CCL2) Biomarker Activity (AID 2283073). Particulars: primary human keratinocytes with fibroblasts; actives raise or lower the signal. Summed up: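 Human keratinocyte plus foreskin fibroblast primary co-culture exposed to chemical for 24 h. MCP-1 levels measured by ELISA. Bidirectional curve fitting relative to DMSO negative control as baseline.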

Read-out in experiment [4]: Matrix Metallopeptidase 9 (MMP9), MMP9 (gene 4318)
The experiment is described as follows: BSK_KF3CT_MMP9: BioMAP Diversity Plus: KF3CT Assay for Matrix Metallopeptidase 9 (MMP9) Biomarker Activity (AID 2283074). Particulars: primary human keratinocytes with fibroblasts; actives raise or lower the signal. A digest of the protocol:
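Human keratinocyte and foreskin fibroblast co-culture exposed to chemicals for 24 h; MMP9 biomarker measured by ELISA, bidirectional fitting relative to DMSO; cytotoxicity tracked by SRB total protein staining in parallel cultures.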

Read-out in experiment [5]: urokinase plasminogen activator (uPA), PLAU (gene 5328)
The experiment is described as follows: BSK_KF3CT_uPA: BioMAP Diversity Plus: KF3CT Assay for urokinase plasminogen activator (uPA) Biomarker Activity (AID 2283075). Particulars: primary human keratinocytes with fibroblasts; actives raise or lower the signal. Summed up:
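Primary human keratinocyte/foreskin fibroblast co-culture exposed to chemical; uPA measured by ELISA at 24 h. Bidirectional fit versus DMSO, with parallel SRB total-protein staining for cytotoxicity.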

Read-out in experiment [6]: CD40, CD40 (gene 958)
The experiment is described as follows: BSK_LPS_CD40: BioMAP Diversity Plus: LPS Assay for CD40 Biomarker Activity (AID 2283076). Particulars: primary human HUVEC with PBMC; actives raise or lower the signal. Summed up:
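Primary human umbilical vein endothelial cells co-cultured with peripheral blood mononuclear cells, LPS-stimulated, were dosed with chemical and read 24 h later. CD40 levels were measured by ELISA and fitted bidirectionally against DMSO as negative control and baseline.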

Read-out in experiment [7]: E-selectin (Homo sapiens) (UniProt P16581)
The experiment is described as follows: BSK_LPS_Eselectin: BioMAP Diversity Plus: LPS Assay for Eselectin Biomarker Activity (AID 2283077). As to conditions: primary human HUVEC with PBMC; actives raise or lower the signal. A digest of the protocol: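 Human umbilical vein endothelial cells co-cultured with peripheral blood mononuclear cells under LPS stimulation; E-selectin measured by ELISA 24 h after chemical dosing. Activity fitted bidirectionally against DMSO as negative control and baseline.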

Read-out in experiment [8]: Interleukin-8 (IL8), CXCL8 (gene 3576)
The experiment is described as follows: BSK_LPS_IL8: BioMAP Diversity Plus: LPS Assay for Interleukin-8 (IL8) Biomarker Activity (AID 2283078). Particulars: primary human HUVEC with PBMC; actives raise or lower the signal. A digest of the protocol: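 Human umbilical vein endothelial cells co-cultured with PBMC were stimulated with LPS; IL-8 levels were measured by ELISA 24 h after chemical dosing. Activity was fitted bidirectionally against DMSO as negative control and baseline.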

Experiment [9] can be described thus: BSK_LPS_SRB: Viability Assessment in the BioMAP Diversity Plus: LPS Assay (AID 2283079).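 Note: total protein by sulforhodamine B absorbance as a cytotoxicity measure; measured one day after compound addition; fitted in both directions against DMSO so loss or gain of signal counts.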 Particulars: primary human HUVEC with PBMC. Summed up: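 Human umbilical vein endothelial cells co-cultured with PBMC (LPS system) were dosed for 24 h. Total protein was stained with 0.1% sulforhodamine B after 10% TCA fixation, read at 560 nm, and fitted bidirectionally against DMSO baseline.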

Read-out in experiment [10]: Interleukin-1 alpha (IL1a), IL1A (gene 3552)
The experiment is described as follows: BSK_LPS_IL1a: BioMAP Diversity Plus: LPS Assay for Interleukin-1 alpha (IL1a) Biomarker Activity (AID 2283080). Particulars: primary human HUVEC with PBMC; actives raise or lower the signal. Summed up: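 Human umbilical vein endothelial cells co-cultured with peripheral blood mononuclear cells were LPS-stimulated and exposed to test chemicals for 24 h. IL-1 alpha was quantified by ELISA, with bidirectional curve fitting against DMSO as the negative control and baseline.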

Read-out in experiment [11]: Monocyte Chemoattractant Protein-1 (MCP1), CCL2 (gene 6347)
The experiment is described as follows: BSK_LPS_MCP1: BioMAP Diversity Plus: LPS Assay for Monocyte Chemoattractant Protein-1 (MCP1) Biomarker Activity (AID 2283081).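 For AC50: secreted MCP-1 protein quantified by ELISA in culture supernatant.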 Particulars: primary human HUVEC with PBMC; actives raise or lower the signal. Summed up:
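HUVEC plus PBMC co-culture (human primary cells, LPS system) exposed to test chemical for 24 h; MCP-1 measured by ELISA. Bidirectional curve fitting against DMSO baseline; parallel SRB total-protein staining flags overt cytotoxicity.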

Experiment [12] can be described thus: BSK_LPS_PGE2: BioMAP Diversity Plus: LPS Assay for Prostaglandin E2 (PGE2) Biomarker Activity (AID 2283082). Particulars: primary human HUVEC with PBMC; actives raise or lower the signal. Summed up: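 HUVEC plus human PBMC co-culture stimulated with LPS; secreted PGE2 quantified by ELISA 24 h after chemical dosing. Activity fitted bidirectionally against DMSO baseline; parallel SRB staining (0.1% SRB after 10% TCA fixation, 560 nm) flags overt cytotoxicity.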

Read-out in experiment [13]: Tissue Factor, F3 (gene 2152)
The experiment is described as follows: BSK_LPS_TissueFactor: BioMAP Diversity Plus: LPS Assay for Tissue Factor Biomarker Activity (AID 2283084). As to conditions: primary human HUVEC with PBMC; actives raise or lower the signal. Summed up: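 Human umbilical vein endothelial cells co-cultured with peripheral blood mononuclear cells were dosed and stimulated with LPS. Cell-surface CD142 was quantified by ELISA at 24 h. Activity was fitted bidirectionally against DMSO baseline.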

Read-out in experiment [14]: Tumor necrosis factor (Homo sapiens) (UniProt P01375)
The experiment is described as follows: BSK_LPS_TNFa: BioMAP Diversity Plus: LPS Assay for Tumour Necrosis Factor alpha (TNFa) Biomarker Activity (AID 2283085).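 For AC50: TNFa protein level quantified by ELISA in the co-culture.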 As to conditions: primary human HUVEC with PBMC; actives raise or lower the signal. A digest of the protocol: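 Human umbilical vein endothelial cells co-cultured with PBMC and stimulated with LPS. TNFa was measured by ELISA 24 h after chemical dosing, fitted bidirectionally relative to DMSO.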

Read-out in experiment [15]: Vascular cell adhesion molecule 1 (VCAM1), VCAM1 (gene 7412)
The experiment is described as follows: BSK_LPS_VCAM1: BioMAP Diversity Plus: LPS Assay for Vascular cell adhesion molecule 1 (VCAM1) Biomarker Activity (AID 2283086). As to conditions: primary human HUVEC with PBMC; actives raise or lower the signal. A digest of the protocol: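 Human umbilical vein endothelial cells co-cultured with PBMC and stimulated with LPS; VCAM-1 measured by ELISA 24 h after dosing. Bidirectional curve fitting against DMSO baseline; cytotoxicity tracked in parallel by SRB total-protein staining.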

Read-out in experiment [16]: CD38, CD38 (gene 952)
The experiment is described as follows: BSK_SAg_CD38: BioMAP Diversity Plus: SAg Assay for CD38 Biomarker Activity (AID 2283087). Particulars: primary human HUVEC with PBMC; actives raise or lower the signal. A digest of the protocol:
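Human HUVEC plus PBMC co-culture stimulated with superantigen; CD38 measured by ELISA 24 h after chemical dosing. Fluorescence read-out, bidirectional fit against DMSO; cytotoxicity tracked in parallel by SRB and Alamar Blue.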

Read-out in experiment [17]: CD40, CD40 (gene 958)
The experiment is described as follows: BSK_SAg_CD40: BioMAP Diversity Plus: SAg Assay for CD40 Biomarker Activity (AID 2283088). As to conditions: primary human HUVEC with PBMC; actives raise or lower the signal. Summed up:
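Human umbilical vein endothelial cells co-cultured with PBMC; CD40 levels measured by ELISA with fluorescence read-out 24 h after chemical dosing. Gain or loss of signal fitted bidirectionally against DMSO baseline.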

Read-out in experiment [18]: CD69, CD69 (gene 969)
The experiment is described as follows: BSK_SAg_CD69: BioMAP Diversity Plus: SAg Assay for CD69 Biomarker Activity (AID 2283089).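 For AC50: cell surface CD69 protein quantified by ELISA with fluorescence detection.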 As to conditions: primary human HUVEC with PBMC; actives raise or lower the signal. Summed up: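 Values derive from bidirectional fitting relative to DMSO vehicle. Cells: umbilical vein endothelium plus peripheral blood mononuclear cells, treated 24 h before fluorescent ELISA for CD69.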

Read-out in experiment [19]: Macrophage colony-stimulating factor (MCSF), CSF1 (gene 1435)
The experiment is described as follows: BSK_LPS_MCSF: BioMAP Diversity Plus: LPS Assay for Macrophage colony-stimulating factor (MCSF) Biomarker Activity (AID 2283083). As to conditions: primary human HUVEC with PBMC; actives raise or lower the signal. Summed up: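 Human umbilical vein endothelial cells co-cultured with peripheral blood mononuclear cells were exposed to compound for 24 h. M-CSF levels were measured by ELISA, and bidirectional curve fitting used DMSO as the negative control and baseline.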

Structures are written as SMILES. Where “and” joins values, the source holds several entries; their conditions need not be identical. Identical values can stand only once. The source holds several records for some structures; these can differ, active in one and inactive in another. Calls of active or inactive are those of the source. Rule for the calls: active = hit-call score of the fitted dose curve at least 0.9, where 1 is the maximum; inactive = score below 0.9.

Chain of E-selectin (Homo sapiens) (P16581 whole entry, looked up): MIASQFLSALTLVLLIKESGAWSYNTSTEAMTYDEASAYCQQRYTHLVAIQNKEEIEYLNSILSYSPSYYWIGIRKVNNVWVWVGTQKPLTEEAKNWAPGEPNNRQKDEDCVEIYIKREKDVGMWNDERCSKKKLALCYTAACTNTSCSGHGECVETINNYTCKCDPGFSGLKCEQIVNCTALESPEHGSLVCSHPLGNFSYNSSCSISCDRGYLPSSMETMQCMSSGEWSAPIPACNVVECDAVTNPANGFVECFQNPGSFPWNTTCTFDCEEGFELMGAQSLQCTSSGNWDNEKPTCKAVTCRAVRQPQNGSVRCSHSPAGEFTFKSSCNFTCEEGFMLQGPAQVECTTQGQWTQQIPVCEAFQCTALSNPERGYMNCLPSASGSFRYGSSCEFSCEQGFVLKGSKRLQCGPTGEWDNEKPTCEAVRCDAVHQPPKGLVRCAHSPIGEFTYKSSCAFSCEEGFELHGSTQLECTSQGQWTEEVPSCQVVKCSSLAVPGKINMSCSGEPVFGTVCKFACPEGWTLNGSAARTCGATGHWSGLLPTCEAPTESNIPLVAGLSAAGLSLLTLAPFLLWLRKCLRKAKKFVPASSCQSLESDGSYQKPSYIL
Chain of Tumor necrosis factor (Homo sapiens) (P01375 whole entry, looked up): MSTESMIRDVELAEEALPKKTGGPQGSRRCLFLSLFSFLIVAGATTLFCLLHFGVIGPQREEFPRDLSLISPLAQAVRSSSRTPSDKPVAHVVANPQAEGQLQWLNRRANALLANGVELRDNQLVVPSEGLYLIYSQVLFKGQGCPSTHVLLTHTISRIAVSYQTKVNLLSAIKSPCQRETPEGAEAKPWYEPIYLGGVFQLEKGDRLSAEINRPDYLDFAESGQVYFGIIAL

Broadly, the AC50 is the concentration giving half of the maximal activity seen. Consider `CCCCCCOC(=O)c1ccccc1O`, for which the result in [1], in experiment [2], in [3], in [4], in experiment [5] and in experiment [10] was inactive. Besides, the outcome in experiment [11], in experiment [12], in experiment [13] and in [16] was inactive. Further, the AC50 in experiment [3] is 32.8 µM (active); in experiment [6], 41.9 µM (active) and 24.5 µM (active); in experiment [7], 38.1 µM (active) and 44.8 µM (active); in experiment [8] it was 41.9 µM (active) and 38.9 µM (active); in experiment [9] it was 43.2 µM (active) and 42.1 µM (active); in [11] it was 40.6 µM (active). Also, the AC50 in experiment [12] was 39.8 µM (active); in experiment [13], 40.6 µM (active); in experiment [14], 37.3 µM (active) and 39.6 µM (active); in [15] it was 40.2 µM (active) and 38.2 µM (active); in experiment [16] it was 40.5 µM (active); in experiment [17], 45.2 µM (active) and 29.1 µM (active). Besides, the AC50 in experiment [18] was 39.3 µM (active) and 45.2 µM (active).

Regarding `O=C(O)C(F)(F)C(F)(F)C(F)(F)C(F)(F)C(F)(F)C(F)(F)C(F)(F)C(F)(F)C(F)(F)C(F)(F)C(F)(F)C(F)(F)C(F)(F)F`, the outcome in experiment [1], in [2], in experiment [3], in [4], in experiment [5] and in experiment [6] was inactive. Also, the outcome in experiment [7], in experiment [8], in experiment [9], in [10], in experiment [11] and in [12] was inactive. In addition, the outcome in [19], in [13], in experiment [14], in [15], in [16] and in [17] was inactive. In [18], the outcome was inactive. Further, the results for the AC50 in [8] and in experiment [17] were 2.24 µM (active) and 869 nM (active), respectively.

With `C=C(C)C(=O)OCCC(F)(F)C(F)(F)C(F)(F)C(F)(F)C(F)(C(F)(F)F)C(F)(F)F`, the result in experiment [1], in experiment [2], in experiment [3], in [4], in experiment [5] and in experiment [6] was inactive. Moreover, the outcome in experiment [7], in experiment [8], in experiment [9], in experiment [10], in [11] and in experiment [12] was inactive. For the same compound, the result in [13], in experiment [14], in experiment [15], in [16], in experiment [17] and in experiment [18] was inactive.

(Values after PubChem BioAssay (EPA / NIEHS).)
